Test results reported in paper PMC5540273 (PLoS ONE, 2017).

Tests used:
Conditions in all cases: concentration: 1 μM, replicates: in singlicate; n = 1
MLK1 = system: T1, MLK1
T1 construct: gene MAP3K9

MLK2 = system: MLK2
MLK3 = system: MLK3
MRCKA = system: MRCKA
MRCKB = system: T2, MRCKB
T2 construct: gene CDC42BPB

MST1R = system: MST1R
MST1 = system: T3, MST1
T3 construct: gene STK4

MST2 = system: T4, MST2
T4 construct: gene STK3

MST3 = system: T5, MST3
T5 construct: gene STK24

MST4 = system: MST4
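Note: KINOMEscan kinase panel screen.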

SMILES	%Inh (MLK1) [%]	%Inh (MLK2) [%]	%Inh (MLK3) [%]	%Inh (MRCKA) [%]	%Inh (MRCKB) [%]	%Inh (MST1R) [%]	%Inh (MST1) [%]	%Inh (MST2) [%]	%Inh (MST3) [%]	%Inh (MST4) [%]
Nc1ncc(-c2cn[nH]c2)c2scc(-c3ccc4c(c3)CCN4C(=O)Cc3ccccc3)c12 [GSK2593067]	16	0	32	0	0	27	99.4	14	0	20
CC(C)(C)c1ccc(C(=O)Nc2cn3cc(-n4ccnc4)ccc3n2)cc1	18	0	0	28	0	28	7	3	0	0
Cc1ccc(NC(=O)c2ccnc(N3CCCCC3)c2)cc1-c1ccc(C(=O)NCC2CC2)cc1 [GW775610]	0	0	4	0	9	4	13	32	30	0
COc1cccc(NC(=O)NCCNc2ccnc(Nc3ccc(F)cc3)n2)c1 [GSK1379879]	0	0	0	34	3	37	0	15	0	0
CN(c1ccc(NC(=O)N2CCN(CCCN3CCOCC3)CC2)cc1)c1ccnc(Nc2ccc(CS(C)(=O)=O)cc2)n1.Cl [GW830899]	13	29	1	19	15	0	0	0	0	0
COc1cccc2c(-c3ccncc3)c(-c3ccc(F)cc3)nn12 [GW468513]	0	1	4	60	67	15	31	0	0	0
Cn1cc(-c2ccc3c(c2)CCN3C(=O)Cc2cc(F)cc(F)c2F)c2c(N)ncnc21 [GSK2634140]	38	0	54	0	0	43	85	42	4	0
Cc1cc(-c2c(-c3ccc(F)cc3)ncn2CCCN2CCOCC2)nc(N)n1 [SB-222517]	5	49	0	0	20	18	13	20	5	1
Cc1nn2c(=O)cc(N3CCO[C@H](C)C3)nc2n1Cc1cccc(Cl)c1Cl [GSK2373693]	0	5	9	0	60	0	20	0	0	0
Nc1ncc(-c2ccc3nccc(-c4ccncc4)c3c2)cc1S(=O)(=O)N1CCCCC1 [GSK1693850]	0	0	7	12	0	35	8	25	29	0
NCCC(NC(=O)c1cc(Br)c(-c2ccnc3[nH]ccc23)s1)c1ccccc1.O=C(O)C(F)(F)F.O=C(O)C(F)(F)F (stereo not shown) [GSK1307810]	0	0	0	86	99.1	29	0	4	11	23
CC(C)c1nc(-c2cccc(NS(=O)(=O)c3c(F)cccc3F)c2)c(-c2ccnc(Nc3ccc(N4CCOCC4)nc3)n2)s1.Cl [GSK1723980]	89	34	73	18	0	17	0	0	13	16
N#CC1(c2cccc(C(=O)Nc3cccc(Oc4ccc5nc(NC(=O)C6CC6)sc5n4)c3)c2)CC1	1	22	17	0	0	0	4	8	0	4
CC(C)NCC(Cc1ccccc1)NC(=O)c1cc(Br)c(-c2ccnc3[nH]ccc23)s1.Cl.Cl (stereo not shown) [GSK1383281]	4	0	0	25	89	43	0	0	0	26
CN(c1ccc(F)c(NC(=O)c2cccc(OC(C)(C)C#N)c2Cl)c1)c1ccc2nc(NC(=O)C3CC3)sc2n1	0	4	0	0	0	5	0	0	0	0
COc1cccc(C2=C(Nc3cccc(O)c3)C(=O)NC2=O)c1 [SB-390771]	21	0	4	18	0	0	13	12	0	7
